HCV inh: HCV inhibition | Huh7.5.1 HCVcc-Cre infection, luciferase reporter, 44 h | Potency, µM (top dose mostly 41.8 µM), without a hit: at the top dose activity change, negative = inhibition, usual class: inhibitors | actives 3.4% (n = 340,000) | AID 651820; active = well fitted inhibition curve with a large enough effect; inconclusive = small, poorly fitted or top-dose-only effect, or another doubt; inactive = no such curve, though single readings can be large or run the other way; note: potency is the fitted concentration of half-maximal effect
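Seed cells (1,000/well) for 4 h; treat with compound and infect with HCVcc-Cre, moi about 0.5. Incubate 44 h, then detect luciferase activity.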
VACV mCherry inh: vaccinia inhibition (mCherry reporter); Vaccinia virus mCherry reporter infection, fluorescence; Potency, µM (highest dose often 36.5 µM), inactives show at the top dose activity change, negative = inhibition, actives largely listed as inhibitors; actives 0.63% (n = 310,000); calls by dose curve; tested in A549 cells; note: potency is the fitted concentration of half-maximal effect; nearly all actives have a fitted effect of over 35% in size
HCMV inh: inhibitors of human cytomegalovirus; HFF cells, HCMV-luciferase reporter, 72 h; active compounds read low; activity change, negative = inhibition, % at 57.5 µM; actives 4.5% (n = 410,000); in the data active = activity change below about -60%; inconclusive = no clear call, values can overlap the other calls; inactive = above about -39%
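Compounds were evaluated in HFFs infected with an HCMV luciferase reporter virus (MOI 1 PFU/cell). Luciferase in lysates collected 72 h post infection served as the replication measure.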
FMDV antiviral: blocks foot and mouth disease virus; FMDV antiviral cell-based qHTS; Potency, µM (top dose mostly 57.9 µM), for the others: at the top dose activity change, negative = inhibition, usual class: inhibitors; actives 1.2% (n = 410,000); AID 1159524; calls by dose curve; tested in HEK293T cells; note: read-out not given here; potency is the fitted concentration of half-maximal effect; nearly all actives have a fitted effect of over 45% in size
Vaccinia Venus: inhibitors of vaccinia virus (Venus reporter); AID 720580; Potency, µM (titrated, usually from 36.5 µM), inactives show at the highest dose activity change, negative = inhibition, most hits filed as inhibitors; actives 0.46% (n = 330,000); Vaccinia virus Venus reporter expression, fluorescence; calls by dose curve; tested in A549 cells; note: potency is the fitted concentration of half-maximal effect; nearly all actives have a fitted effect of over 30% in size
* marks the source's active call; other numbers are inactive results; i = inactive; ? = inconclusive; · = not tested or not shown. This is a sample that favours compounds with a hit; in the whole collection about 7.3% have one here. % is set by controls: 0 for no effect and ±100 for the full control effect.

SMILES	HCV inh	VACV mCherry inh	HCMV inh	FMDV antiviral	Vaccinia Venus
CCOC(=O)c1cnn(-c2ccc(OC)cc2)c1C1CCN(C(=O)OC(C)(C)C)CC1	·	-18%	-10	-17%	-12%
c1coc(CNc2c3c(nc4ccccc24)CCC3)c1	?	·	-69*	?	·
CCOC(=O)Nc1cccc2ccccc12	2%	-12%	?	-9%	-18%
O=C1/C(=C/c2cccnc2)SC(=NCc2ccccc2)N1Cc1ccccc1	-5%	-8%	-15	-5%	7%
CCN(CC)c1c([N+](=O)[O-])ncn1C	-1%	·	2	-13%	-15%
CCOc1ccccc1N(C(=O)c1ccco1)C(C(=O)NC1CCCC1)c1cccs1 (configuration not stated)	-15%	-16%	-63*	15%	-1%
COc1ccccc1NC(=O)Nc1ccc(NC(=O)c2ccccc2O)cc1	13µM*	·	-28	-1%	·
COCCn1c(C)cc(C(=O)COC(=O)c2n[nH]c3ccccc23)c1C	?	·	4	11µM*	·
COc1ccc(/C=C2/SC(=S)N(Cc3ccccc3)C2=O)cc1O	?	·	?	32%	·
CN(Cc1cnccn1)Cc1nc(Cc2ccccc2Cl)no1	7%	i	-22	-9%	-17%
CC(=O)c1ccc(N2CCN(C(=O)COc3ccc4ccccc4c3)CC2)cc1	·	-2%	-62*	-12%	-10%
Cc1cccc(NC(=O)C2CCN(S(=O)(=O)c3ccc(Cl)cc3)CC2)n1	?	-23%	?	?	-21%
Cc1cc(C)nc(NS(=O)(=O)c2ccc(NC(=S)NC(=O)C3CCCC3)cc2)n1	-1%	?	29	125%	10µM*
CCOC(=O)c1cc(-c2ccccc2)n(CCC(=O)NC2CCCCC2)c1C	·	-10%	23	-2%	-2%
CC1(C)CC(N=c2cc(-c3ccccc3)oc3ccc(Cl)cc23)CC(C)(C)N1	-27%	?	-99*	6%	?
CCN1CCN(c2ncnc3c2sc(=S)n3-c2ccccc2)CC1	-1%	4%	-14	-23%	-6%
COCC1CCCN(Cc2ccc3c(c2)CN(C(=O)c2cccnc2OC)CCO3)C1 (configuration not stated)	·	-10%	·	-10%	?
Cc1ccc(NS(=O)(=O)c2cc(Br)cc3c2N(C(=O)C2CC2)CC3)cc1C	·	?	-75*	-51%	?
Cc1ccc2[nH]c(=O)c(CN(CC3CCCO3)C(=S)Nc3ccccc3)cc2c1 (configuration not stated)	?	-30%	-78*	?	?
COc1cc2c(c(OC)c1OC)-c1ccc(NC(=O)c3ccccc3)c(=O)cc1[C@@H](NC(C)=O)CC2	14%	-11%	-88*	-13%	-2%
Cc1cc(Cl)ccc1NC(=O)C1CCCN1C(=O)c1cccs1 (configuration not stated)	4%	i	-14	-11%	0%
C=CCn1c(C)cc(C(=O)COC(=O)c2ccc(N)c([N+](=O)[O-])c2)c1C	?	-27%	22	-28%	?
COc1ccc(NC(=O)C2Cc3c(-c4ccco4)ccnc3O2)cc1OC (configuration not stated)	·	?	-73*	?	-28%
COc1ccc(C(=O)NCC(c2ccc(N(C)C)cc2)N2CCCC2)cc1 (configuration not stated)	·	6%	-26	-25%	?
Cc1cccc(C)c1NC(=O)C1(C)CSCC(=O)N1C1CCN(Cc2ccccc2)CC1 (configuration not stated)	·	-19%	-68*	-12%	-2%
Cc1nc2ccccc2c(=O)n1/N=C/c1ccccn1	-5%	-11%	?	·	-2%
CN1CCN(c2nc(-c3ccc(Br)cc3)nnc2-c2ccccc2)CC1	?	?	35	-15%	-28%
COc1ccccc1N1CCN(C(=O)c2ccc3[nH]c4c(c3c2)CC(C)CC4)CC1 (configuration not stated)	11µM*	-25%	19	?	-10%
COc1ccc(NC(=O)COC(=O)c2c3c(nc4ccccc24)CCCC3)cc1	?	?	-28	22µM*	-24%
O=S(=O)(Nc1nccs1)c1cnc(Cl)c(Br)c1	9%	-17%	-101*	50%	-8%

Screens: PubChem, National Center for Advancing Translational Sciences (NCATS)
